PubChem BioAssay AID488969 (Vanderbilt High Throughput Screening Facility, 2010)
In all, about 110,000 compounds were measured (“z-score”: median about -0.1, highest 2% from about 2 on). The entries come from a sample that favours the highest values as a whole. The source made the active and inactive calls.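 The calls were made as follows: active = z-score in the third read window above 3 or below -3; inactive = the rest.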

The compounds below were run against Metabotropic glutamate receptor 8 (Rattus norvegicus) (UniProt P70579) (assay: rat mGluR8 modulators via GIRK flux, primary screen, cell-based, thallium flux, HTS (AID 488969)). Conditions: HEK293 rat mGluR8, GIRK (G protein-gated inwardly rectifying potassium channel) thallium flux, FluoZin2; at 10 µM; stronger effect = higher value; submaximal glutamate (EC20) added with thallium.
Sequence of Metabotropic glutamate receptor 8 (Rattus norvegicus) (P70579 whole entry, looked up): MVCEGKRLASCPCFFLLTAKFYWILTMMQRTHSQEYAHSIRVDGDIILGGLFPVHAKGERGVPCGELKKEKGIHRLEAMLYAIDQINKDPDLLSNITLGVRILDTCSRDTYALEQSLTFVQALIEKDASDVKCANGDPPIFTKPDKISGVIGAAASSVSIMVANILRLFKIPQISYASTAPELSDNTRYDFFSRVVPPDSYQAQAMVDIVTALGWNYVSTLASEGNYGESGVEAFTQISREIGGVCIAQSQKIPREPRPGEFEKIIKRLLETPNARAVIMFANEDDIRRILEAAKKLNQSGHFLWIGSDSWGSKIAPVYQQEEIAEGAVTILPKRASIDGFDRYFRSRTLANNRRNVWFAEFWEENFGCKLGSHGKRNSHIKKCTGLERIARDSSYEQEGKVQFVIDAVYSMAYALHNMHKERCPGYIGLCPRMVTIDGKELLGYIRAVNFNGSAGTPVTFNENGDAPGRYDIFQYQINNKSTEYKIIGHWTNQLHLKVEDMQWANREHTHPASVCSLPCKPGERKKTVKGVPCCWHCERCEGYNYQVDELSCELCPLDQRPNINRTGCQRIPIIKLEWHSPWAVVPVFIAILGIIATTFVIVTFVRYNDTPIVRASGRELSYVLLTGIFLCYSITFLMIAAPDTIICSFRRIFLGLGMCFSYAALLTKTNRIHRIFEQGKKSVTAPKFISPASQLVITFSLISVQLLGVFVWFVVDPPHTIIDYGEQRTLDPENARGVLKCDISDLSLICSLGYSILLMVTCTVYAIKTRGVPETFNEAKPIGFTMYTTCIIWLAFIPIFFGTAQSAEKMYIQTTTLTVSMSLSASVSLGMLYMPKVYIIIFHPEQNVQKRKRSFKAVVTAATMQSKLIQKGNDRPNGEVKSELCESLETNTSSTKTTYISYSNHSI
`CCOc1ccc(C(C)=O)cc1COC(=O)C1=COCCO1` gave a z-score of -1.15.
For `COc1ccc(OC)c(NC(=O)CSCc2cnn(-c3ccccc3)c2-n2cccc2)c1`, the z-score was 0.126.
`COc1ccc(NC(=S)N/N=C2/CCCc3c(C)cc(C)cc32)cc1` was tested, and the z-score was 0.0188.
`O=C(NN=c1c(=O)c2ccccc2c1=O)c1ccccc1` was tested, and the z-score was 6.47 (active).
`Cc1cccc(OCc2nnc(SCC(=O)N3CCc4ccccc43)n2C)c1` gave a z-score of 2.88.
`O=C(CCCCCn1c(=S)[nH]c2ccc(Br)cc2c1=O)NCC1CCCO1` (configuration not stated) showed a z-score of 1.92.
Work on `COc1ccc(CC(=O)Nc2cc(=O)n(C)c(=O)n2C)cc1` yielded a z-score of 2.78.
Work on `Cn1nnnc1SCc1nnc(-c2ccccc2Br)o1` yielded a z-score of 0.436.
For `CN(C)c1ccnc(NCc2ccccc2)c1C#N`, the z-score was -0.278.
`O=C(NC(=S)Nc1ccc2c(c1)OCO2)c1ccc(Cl)cc1` was tested, and the z-score was 0.837.
In the case of `COc1ccc(CCNC(=O)Cn2nnc(-c3ccccc3F)n2)cc1OC`, the z-score is reported as 0.148.
Compound `CCOc1ccccc1N1CCN(C(=S)Nc2ccc(S(N)(=O)=O)cc2)CC1` has a z-score of -0.356.
With `O=C1/C(=C/c2ccc(N3CCCC3)cc2)NC(=S)N1C1CC1` the z-score was 2.85.
`Cc1cc(=O)n(C)c(=O)n1CC(=O)N1CCCCCC1` was tested, and the z-score was 0.975.
`Cc1ccc(N=Nc2ccc(O)c3ncccc23)cc1` was tested, and the z-score was 2.05.
With `O=C(COc1ccc(Cl)cc1Cl)NNC(=S)Nc1ccc(F)cc1` the z-score was 7.82 (active).
`O=C(O)c1cc(S(=O)(=O)Nc2ccccc2C(=O)O)ccc1O` showed a z-score of -0.576.
Work on `CCn1c(-c2cc(-c3ccccc3OC)nc3ccccc23)n[nH]c1=S` yielded a z-score of 0.152.
`Cc1nn(C)c(C)c1S(=O)(=O)N(CC(=O)NC1CCCCCC1)c1ccc(C(C)C)cc1` gave a z-score of -0.146.
In the case of `O=C(Nc1cccc(Cl)c1)Nc1nnc(-c2ccncc2)s1`, the z-score is reported as -0.194.
For `CC1CC(C)(C)CC2(C1)NC(=O)N(CC(=O)NCC(c1ccco1)N1CCCCC1)C2=O` (configuration not stated), the z-score was 0.771.
`Cc1cc(NC(=O)CSc2nnc(-c3cccnc3)n2C)no1` showed a z-score of 0.0216.
Work on `O=C(CNc1ccc(C(F)(F)F)cc1[N+](=O)[O-])OCC(=O)c1ccccc1` yielded a z-score of -0.875.
`COc1ccc(-c2nnc(NC(=O)c3cc(Cl)ccc3Cl)o2)cc1` was tested, and the z-score was 1.02.
In the case of `CCc1sc(C(=O)Nc2ccc(F)cc2C)cc1C`, the z-score is reported as -0.0957.
`CC1CCN(c2nc3ccccc3nc2N2CCC(C)CC2)CC1` showed a z-score of -0.169.
`CCC/C(=N/NC(=O)c1csc(C)c1C)c1ccc(Cl)s1` was tested, and the z-score was 5.92 (active).
Compound `O=C(NCC1CCCO1)C(c1cccs1)N(Cc1cccs1)C(=O)Cn1nnc(-c2cccs2)n1` (configuration not stated) has a z-score of -0.109.
Work on `CCOc1ccccc1NC(=O)c1ccc(F)c(S(=O)(=O)N2CCC3(CC2)OCCO3)c1` yielded a z-score of 2.77.
Work on `O=C(NCCc1ccc(Cl)cc1)C1CCC(=O)N1Cc1ccccc1Cl` (configuration not stated) yielded a z-score of -0.0695.
For `COc1ccc(OCC(=O)N2CCN(c3nnc(-c4ccccc4)c4ccccc34)CC2)cc1`, the z-score was 0.267.
For `O=C(CSC1=Nc2ccccc2C2=NC(c3ccccc3)C(=O)N12)NC1CCCCC1` (configuration not stated), the z-score was -0.816.
Work on `CC1CN(S(=O)(=O)c2cccc(C(=O)Nc3ccc4c(c3)CCC4)c2)CC(C)O1` (configuration not stated) yielded a z-score of -0.053.
Work on `CC(C)c1ccccc1N=C1SCCN1C1CCS(=O)(=O)C1` (configuration not stated) yielded a z-score of 0.193.
With `CC(C/C=N/NC(=O)COc1cc(Cl)ccc1Cl)c1ccccc1` (configuration not stated) the z-score was -0.0205.
Compound `O=C(NCC(c1cccnc1)N1CCN(c2ccccc2F)CC1)c1cccc(Cl)c1` (configuration not stated) has a z-score of 0.459.
In the case of `S=C(NCCN1CCOCC1)N/N=C/c1ccccc1`, the z-score is reported as 0.728.
For `COc1ccccc1OCc1ccc(C(=O)NN)cc1`, the z-score was -0.037.
With `CCC(=O)Nc1ccc(C(=O)CSc2nnc(CNc3ccc(Cl)cc3)o2)cc1OC` the z-score was -0.38.
Compound `CCC(N1CCOC1=O)S(=O)(=O)c1ccc(C)cc1` (configuration not stated) has a z-score of -0.148.
With `CCN(CC)C(=O)Cn1nc(C)c2ccccc2c1=O` the z-score was -0.346.
`CCNC(=S)NNC(=O)c1csc2c1CCC(C)C2` (configuration not stated) showed a z-score of 0.0328.
For `Cc1ccccc1NC(=O)C(C#N)Cc1cccnc1` (configuration not stated), the z-score was 2.26.
Work on `O=C(CCSCCC(=O)NCc1ccc(F)cc1)NCc1ccc(F)cc1` yielded a z-score of -0.471.
Compound `CCOC(=O)c1c(-c2cccs2)csc1NC(=O)CNCCN1CCOCC1` has a z-score of -0.205.
For `COc1cccc(N=C2SC(C(=O)Nc3ccccc3F)CC(=O)N2C)c1` (configuration not stated), the z-score was -0.119.
For `O=C(CN(Cc1ccc2c(c1)OCO2)C(=O)c1cnsn1)NC1CCCC1`, the z-score was -0.186.
Work on `COC(=O)c1sccc1NC(=O)CN(C)NS(=O)(=O)c1ccc(Cl)cc1` yielded a z-score of -0.811.
Compound `COc1ccc2nc(NC(C)=O)sc2c1` has a z-score of -0.0562.
`CC(C)Cn1c(=O)c(C(=O)N/N=C/c2cccc(F)c2)c(O)c2ccccc21` was tested, and the z-score was 0.163.
In the case of `O=C(NCCSc1c[nH]c2ccccc12)c1ccc(Br)o1`, the z-score is reported as -0.00412.
In the case of `Brc1ccc(-c2nnc3c4ccccc4nc(N4CCOCC4)n23)cc1`, the z-score is reported as 4.42 (active).
Compound `COc1cccc(NC(=O)Cn2cc3c(n2)CCCCC3)c1` has a z-score of 2.89.
`CC(C)OC(=O)c1cc2c(ccn2C)n1CC(=O)N(Cc1ccccc1)c1ccccc1` was tested, and the z-score was -0.243.
`CCCCOc1ccc(NC(=O)C2CC=CCC2C(=O)O)cc1` (configuration not stated) showed a z-score of -0.0643.
In the case of `O=C(Cn1nnc(-c2ccccc2F)n1)NCCc1ccccc1`, the z-score is reported as -0.146.
`COc1ccc(-n2c(C)nc3cc(C(=O)NCc4ccc5c(c4)OCO5)ccc32)cc1` was tested, and the z-score was -0.347.
